Compounds with a hit are over-represented: about 2.1% of the library has one in this group of screens.
CCHF vOTU inh – CCHFV vOTU protease inhibitors, primary screen, biochemical, Pep-AMC substrate, fluorescence; Crimean-Congo hemorrhagic fever virus L polyprotein viral ovarian tumor (vOTU) protease …; inhibition, % at 11.5 µM; 370,000 compounds, 0.55% hits; AID 651958, 2012; in the data active means inhibition above about 30%; further: 0% = vehicle wells with enzyme and 100% = no enzyme wells
PrPC surface inh – inhibitors of human cell surface prion protein PrPC, primary screen, cell-based, TR-FRET; 370,000 compounds, 0.43% hits; AID 720596, 2013; inhibition, % at 13.8 µM; Major prion protein (Homo sapiens), P04156; TR-FRET read-out; in the data active means inhibition above about 24%; further: 0% = median of the test wells and 100% = reference compound wells
Sa RN4220 lethal – growth inhibition of S. aureus RN4220, primary screen, OD600; 16 h; inhibition, % (test concentration not listed); 330,000 compounds, 0.33% hits; AID 1259311, 2017; in the data active means inhibition above about 85%;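 further: plate controls were untreated cells for no effect and reference antibiotic for full effect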
Sa ugtP lethal – growth inhibition of ugtP-null S. aureus, primary screen, RN4220 ugtP deletion, OD600; 16 h; growth inhibition, % (concentration not given with the values); 330,000 compounds, 0.54% hits; AID 1259309, 2017; in the data active means growth inhibition above about 68%;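 further: plate controls were untreated wells for no effect and antibiotic for full effect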
PfHsp40 yeast – rescue of yeast from PfHsp40 toxicity, primary screen, S. cerevisiae, ATP luminescence. growth rescue, % at 12.5 µM. AID 504582, 2011. S. cerevisiae expressing PfHsp40, growth rescue. 340,000 compounds, 0.68% hits; in the data active means growth rescue above about 28%, passing the limit was not always enough; inconclusive means no clear call, values can overlap the other calls;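 further: yeast W303a lacking pdr1 and pdr3 grown in galactose medium; growth measured after three days at 30 °C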
PrP 5UTR inh – inhibition of PrP 5' UTR reporter expression. cell-based PrP 5' UTR mRNA reporter, plate reader. inhibition, % (no concentration beside the values). 340,000 compounds, 0.35% hits. AID 488862, 2010; in the data active means inhibition above about 52%; further: 0 = median of the neutral control wells
PrP UTR cherry – prion 5' UTR mRNA inhibition, cherry-pick retest | shares compounds with PrP 5UTR inh | cell-based prion protein 5' UTR reporter, plate reader | inhibition, % at 2.5 µM | 1,100 compounds, 48% hits; in the data active means inhibition above about 54%; inconclusive means no clear call, values can overlap the other calls
Starred values were filed as active, the others as inactive; ? = inconclusive; · = not tested or not shown.

SMILES | CCHF vOTU inh | PrPC surface inh | Sa RN4220 lethal | Sa ugtP lethal | PfHsp40 yeast | PrP 5UTR inh | PrP UTR cherry
Cc1nc2ccccn2c1C(=O)NC1CCCc2ccccc21 (stereo not drawn) | 0 | 12 | 8 | 12 | -2 | 60* | ?
CN(C)c1ccc(CCc2ccc(N)cc2)cc1 | -10 | 13 | 4 | -4 | -1 | 57* | 53*
CCC(=O)c1ccc(Oc2nc3c(c(=O)n(C)c(=O)n3C)n2CC)cc1 | -12 | 5 | 0 | 10 | 1 | 58* | 7
CCOC(=O)Cc1[nH]nc2c1C(c1ccsc1)C(C#N)=C(N)O2 (stereo not drawn) | -4 | 1 | 13 | 7 | -2 | 53* | -9
CCN(CC)S(=O)(=O)c1ccc(C(=O)NCc2ccc3c(c2)OCO3)cc1 | -9 | 0 | 3 | 15 | 0 | -27 | ·
Cn1cccc1/C=C1\SC(=Nc2ccc(O)cc2)NC1=O | 5 | 3 | 4 | -2 | 1 | 69* | 82*
Cc1c(C(=O)N(Cc2ccco2)Cc2cccs2)oc2ccccc12 | 14 | 4 | 10 | 17 | -1 | -21 | ·
Cc1ccc(C(=O)O/N=C(\N)c2ccc(Br)cc2)cc1C | -9 | 2 | 2 | -3 | -1 | -50 | ·
CN(C)CCCNC(=O)CC(c1ccccc1)c1ccccc1O (stereo not drawn) | 9 | -6 | 4 | -5 | 0 | 71* | -18
Cc1cccc(C2C3C(=O)N(Cc4ccccc4)C(=O)C3[C@]3(Cc4ccccc4)C(=O)N(c4ccccc4)C(=O)N23)c1 (stereo partly drawn) | · | · | 8 | 4 | · | · | ·
CC(C)CC(NC(=O)c1nc[nH]c1C(=O)NCC(=O)OC(C)(C)C)C(=O)OCc1ccccc1 (stereo not drawn) | · | · | 5 | -13 | · | · | ·
COc1ccc(-c2ccnc3cc(C(=O)O)nn23)cc1 | -37 | -34 | 0 | 2 | 1 | 84* | -9
CC1CCN(c2ccc(-c3cccc(NC(=O)C(F)(F)F)c3)nn2)CC1 | 18 | 2 | · | · | -1 | 83* | 86*
Cc1ccc(C(=O)N/N=C/c2ccc([N+](=O)[O-])s2)cc1 | 12 | -27 | · | · | 0 | 75* | 77*
CC(=O)NCCc1ccc(C(=O)COC(=O)C2CCCCC2)cc1 | 4 | 2 | -3 | -1 | 3 | 72* | 34
Cc1cnc(NC(=O)COc2ccccc2Cl)s1 | 1 | -3 | 12 | 13 | -1 | 63* | ?
COc1cc(/C=C/CN2CCN(Cc3ccc(C)o3)C(CCO)C2)ccc1O (stereo not drawn) | 9 | -6 | 5 | 14 | -1 | 55* | ?
CCN(CC)C(=O)C(=Cc1cccc([N+](=O)[O-])c1)NC(=O)c1ccco1 | · | · | 2 | -5 | · | · | ·
O=C(O)c1cccc(-c2noc(-c3cccc(Cl)c3)n2)c1 | 14 | 3 | 19 | 9 | 0 | 81* | 84*
CC(Oc1ccc(Cl)cc1C(N)=O)C(=O)N1CCc2ccccc21 (stereo not drawn) | -18 | 5 | 1 | -2 | 0 | -26 | ·
N/C(=N\OC(=O)c1ccccc1Cl)c1ccccn1 | -8 | 0 | 4 | -1 | 0 | 76* | 71*
COc1ccc(NC(=S)NCc2cccs2)cc1 | 5 | -4 | 2 | 3 | 0 | 75* | -12
COc1ccc(/C=C2\SC(=S)N(CCCC(=O)NNC(=O)c3ccccc3O)C2=O)cc1 | -3 | 0 | · | · | 3 | 60* | 74*
NCCCCC1CN=C(N)N1CCc1cccc2ccccc12 (stereo not drawn) | · | · | 3 | 5 | · | · | ·
CC=CC=CC(=O)Nc1nccs1 | · | · | 6 | 1 | · | · | ·
SMILES | CCHF vOTU inh | PrPC surface inh | Sa RN4220 lethal | Sa ugtP lethal | PfHsp40 yeast | PrP 5UTR inh | PrP UTR cherry
C#CCOCCOCCOCCNc1nc(N2CCOCC2)nc(N2CCN(C(=O)C(CCCN=C(N)N)n3cc(C(N)C(C)CC)nn3)CC2)n1 (stereo not drawn) | · | · | 3 | -2 | · | · | ·
COc1ccc2c(c1)/C(=C/c1cc(OC)c(OC)c(OC)c1)C(=O)N2 | -6 | 2 | · | · | -2 | 64* | 73*
CCN(CC)c1ccc(/C=C(/C#N)C(=O)NC(C)C)o1 | 11 | -22 | 2 | 5 | 0 | 82* | -24
CCOc1ccc(NC(=O)Nc2ccc3nsnc3c2)cc1 | 13 | -15 | -2 | -12 | 1 | -39 | ·
Cc1ccc(NC(=O)c2cc3ccccc3oc2=O)cc1S(=O)(=O)N(C)C | · | · | 1 | -7 | 0 | 90* | 90*
c1ccc(C(Nc2cccnc2)c2ccccc2)cc1 | -1 | 1 | · | · | 1 | 71* | -13
N#CCC(=O)Nc1ccc(C(=O)OCC(=O)C23CC4CC(CC(C4)C2)C3)cc1 | 3 | -3 | -7 | 6 | -1 | -31 | ·
CCN1CCN(Cc2ccc(NC(=O)c3ccc(C)c(NC(=O)c4cncc(-c5cccs5)c4)c3)cc2C(F)(F)F)CC1 | · | · | -6 | -8 | -1 | 61* | 86*
COc1ccc(OCC(=O)NN=C/C=C/c2ccccc2)cc1 | · | · | 0 | 7 | · | · | ·
CCCCCC1CN(CCCC)C(=O)C1CC(=O)NCc1ccc(OC)cc1 (stereo not drawn) | · | · | 5 | -8 | · | · | ·
CN(C)c1ccc2c(c1)OC(N)=C(C#N)C2c1cccc(F)c1 (stereo not drawn) | · | · | -3 | -6 | 0 | 66* | 90*
CCOC(=O)Cc1csc(N/N=C/c2ccc(Cl)cc2)n1 | 21 | 2 | · | · | 1 | 66* | 2
CCC(=O)Nc1cccc(-c2ccc(N3CCC(C)CC3)nn2)c1 | -4 | -8 | 0 | -2 | 1 | 24 | ·
Cc1cc(C)nc(Sc2ncnc(N)c2[N+](=O)[O-])n1 | 12 | 3 | 4 | 2 | -2 | 56* | -1
CCN1CCN(Cc2ccc(NC(=O)c3ccc(C)c(NC(=O)c4nccn4C)c3)cc2C(F)(F)F)CC1 | 12 | 1 | 4 | -6 | 1 | 12 | ·
C(=N\Nc1ccc2ccccc2n1)/c1ccc2c(c1)OCCO2 | 10 | 7 | · | · | -1 | 83* | 69*
C=CCn1c(C)cc(C2=NNC(=NC(C)(C)C)SC2)c1C | -6 | 3 | · | · | -1 | 65* | 66*
O=C(O)c1ccc(NN=Cc2cn(-c3ccccc3)nc2-c2cccs2)cc1 | · | · | 1 | 11 | · | · | ·
COc1cc(OC)c(C2CC(=O)N3CN(C)CSC3=C2C#N)cc1OC (stereo not drawn) | 6 | -4 | -10 | -7 | 0 | -6 | ·
O=C1NC(Cc2cn(S(=O)(=O)c3ccccc3)c3ccccc23)C(=O)NC1Cc1ccccc1 (stereo not drawn) | · | · | 6 | 7 | · | · | ·
COc1cc(CCCN2C(=O)C(=O)NCC2Cc2ccc(O)cc2)cc(OC)c1OC (stereo not drawn) | · | · | 10 | 2 | · | · | ·
COc1cccc(N2CCN(C(=O)c3ccc(CS(=O)c4ccccc4C)o3)CC2)c1 (stereo not drawn) | -1 | 12 | · | · | 3 | 56* | 83*
